According to the supplement of paper PMC10681739:

These sequences were tested against T1, ETS1 (UniProt P14921) (assay: ETS1 binding intensity (PBM fluorescence), ETS1 alone (arbitrary fluorescence units); higher = stronger binding). Conditions: ETS1 concentration 1 nM; RUNX1 concentration 0 nM.
T1 sequence: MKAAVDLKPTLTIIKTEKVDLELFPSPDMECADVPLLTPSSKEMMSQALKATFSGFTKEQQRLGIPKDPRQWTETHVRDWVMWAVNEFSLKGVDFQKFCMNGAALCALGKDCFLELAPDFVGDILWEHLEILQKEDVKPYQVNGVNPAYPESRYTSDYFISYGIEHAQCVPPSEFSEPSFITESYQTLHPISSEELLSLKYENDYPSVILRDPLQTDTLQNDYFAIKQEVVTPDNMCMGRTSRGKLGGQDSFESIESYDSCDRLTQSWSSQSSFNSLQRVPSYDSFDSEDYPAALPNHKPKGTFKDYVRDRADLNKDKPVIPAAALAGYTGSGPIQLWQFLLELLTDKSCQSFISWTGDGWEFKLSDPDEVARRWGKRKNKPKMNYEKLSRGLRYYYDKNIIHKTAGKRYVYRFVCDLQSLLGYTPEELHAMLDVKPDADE

| Sequence | ETS1 binding intensity |
| --- | --- |
| GCGGCTGAGAACACAGGATGTGGCTTTTGGCAGATG | 6080 |
| TATGTCTGACTTCCGCTCGTGGTTTCCATCTTAGCC | 2870 |
| CTGCGTTTCCTCTGAGTTTTGCATGTTGAGGTTGGA | 462 |
| TGGAAGAGGGCAGGAAGTGTTGTGGTCACTCCCACC | 4450 |
| TCAGAGACTTCCGCTCAGCAGCAGCTGCGGCCAGGC | 966 |
| GAGAAAAGAGACTGAGGATGTGGTTTGGGGTGTGGG | 661 |
| CAGGGTGGAAACAGGAAGAGAAACCACACTTAACCT | 1540 |
| GATGGGCGAGTCAGGAAACCACAGCTCTGAGGGTGG | 607 |
| TGGAAGCGGCTTCCGGGGTGAATGCGGTTGGATCGT | 1150 |
| AGAGCAACAGGATGCAAATAACCACAAGCAAGAATA | 920 |
| CATGTGCTTCCGGCTTGATCTGTGGTTATTCTGGTT | 1370 |
| AGACGGTAGGCCAGGAAACCGCAGGCCCCTGCCGGG | 925 |
| GCACTACATTTCCCAGCTTTCCTCGCGGTAAAGAGA | 456 |
| CACCGGAAAAGGCAAGCGCGGCCGCGCGGTTGGCGC | 675 |
| GCGGAGGGAAGCGGAAATACTTGCGGTGGGGGCGAC | 3700 |
| AGCGCGCCGCCGACCGGATGCGGGAACTGGGCTCGG | 11800 |
| CCGCGCACCCGGAACTACCTCCCGACCCGCATCCCC | 562 |
| GAAACAATTTCCTGTACCTCTGTGGTAAAAATGATA | 1040 |
| AAGAGGAAGTCCCAAATTGCTTTTTAACCACCAACA | 522 |
| GAAGTCACTCAGGGAGGAAACCACAGGGCCGGTCCG | 466 |
| AGGGACTTCCGGTGACCAGAGCACTAGCGCCGCAAA | 2160 |
